# According to PubChem BioAssay (NCATS):
# Inconclusive results are not listed. Values without a mark were called inactive. Active and inactive are the calls of the source. The call rests on the fitted dose curve; in most records, active means well fitted cell-killing curve with a large enough effect; inconclusive means small, poorly fitted or top-dose-only effect; inactive means no such curve, though single readings can be large or run the other way.
# Test: qHTS of pediatric cancer cell lines to identify multiple opportunities for drug repurposing: Primary screen for SK-N-SH cells (AID 1347098); further: nearly all actives have a fitted effect of over 65% in size
# Details: SK-N-SH viability, CellTiter-Glo luminescence, 48 h; series mostly up to 57 µM; activity change, negative = cytotoxic: at the top concentration
# Description: Drug repurposing or repositioning has been offered as a strategy for drug development in oncology programs. This approach has special potential for childhood cancers and other rare or orphan diseases, where the expected return on new drug development has been a disincentive to pharmaceuticals.
# In this project we exploit the poly-pharmacology of drugs to discover new indications via phenotypic screening of a panel of 19 well-characterized cell lines derived from solid tumors seen in children and adolescents. The goal is to identify approved drugs with previously unrecognized anticancer properties that has the potential to reveal new mechanisms and biological processes involved in carcinogenesis or drug resistance. We employed a titration-based paradigm (quantitative high-throughput screening or qHTS), where all compounds were tested at multiple concentrations for their effect on cell viability. Concentration-response curves (CRCs) were derived directly from the primary screen, and both potency and efficacy values were used to identify compounds with robust bioactivity profiles. We screened the NIH Chemical Genomics Center (NCGC) Pharmaceutical Collection (NPC) and Mechanism Interrogation Plate (MIPE) small molecule collections of approved and investigational compounds against these cell lines; and measured metabolically active cells after 48 hours of compound treatment as a proxy for cell viability.
# Assay Submitter: Nathalia J. Martinez, National Center for Advancing Translational Sciences, National Institutes of Health, Rockville, MD, USA; email: natalia.martinez@nih.gov
# [1] Shen, M et al. Quantitative high-throughput phenotypic screening of pediatric cancer cell lines identifies multiple opportunities for drug repurposing. Oncotarget 2017 Dec 19;9(4):4758-4772. PMID 29435139.
# The cells were obtained from University of North Carolina (UNC), Pediatric Preclinical Testing Program (PPT), and Coriell Institute (CI).
# qHTS cell viability assay:
# Cells were assayed in growth media at a density of 500-1,000 cells/well. Five microliters of cells were dispensed into 1,536-well, white, solid-bottom, TC-treated plates (Greiner Bio One) using a multidrop dispenser and incubated at 37 degrees C, 5% CO2, under a humidified atmosphere for 5 hours. Twenty-three nanoliters of compounds and controls (neutral control DMSO or positive control bortezomib at final concentration of 2.3 µM) were subsequently transferred by Kalypsys pintool. For primary screens, the MIPE collection was tested at 11-point dilutions (final concentrations range from 0.78 nM to 46 µM) and the NPC collection at 8-point dilutions (final concentrations range from 0.59 nM to 46 µM). Compounds tested in follow-up screens were assayed at 11-point dilutions. Cells were incubated for 48 hours, followed by addition of 3 µL of CellTiter-Glo (Promega). After a 15 min incubation at room temperature, samples were analyzed for luminescence intensity using a ViewLux High-throughput CCD imager equipped with clear filters.
# On the % scale 0 is the no-effect control and ±100 the full control effect; potency means the concentration at half of the fitted maximal effect.
SMILES,"activity change, negative = cytotoxic [%]",Potency
O=[N+]([O-])c1ccc(Nc2ccccc2-c2ccccc2)c2nonc12,16.6,
O=C1C(CCC(O)c2ccc(F)cc2)C(c2ccc(O)cc2)N1c1ccc(F)cc1 (stereo not given),-10.1,
CC1CCN(c2cc(N3CCN(C)CC3)ccc2NC(=O)c2cc(C#N)c[nH]2)CC1,,21.5 µM (active)
COc1c(C)cnc(Cn2cnc3c(Cl)nc(N)nc32)c1C,,0.341 µM (active)
Cn1c(=O)c(Oc2ccc(F)cc2F)cc2cnc(NC3CCOCC3)nc21,9.52,
CCCCCCOC(=O)N=C(N)c1ccc(NCc2nc3cc(C(=O)N(CCC(=O)OCC)c4ccccn4)ccc3n2C)cc1,4.07,
C[C@@H]1[C@H](C)CC[C@]2(C(=O)O)CC[C@]3(C)C(=CC[C@@H]4[C@@]5(C)CC[C@H](O)C(C)(C)[C@H]5CC[C@]43C)[C@@H]12,,17.5 µM (active)
Cc1ccccc1C(C(=O)NC1CCCCC1)N(C(=O)CNc1ccc(C#N)cc1)c1cccc(F)c1 (stereo not given),14.9,
CN[C@@H]1CN(c2ccc3c(=O)c(C(=O)O)cn(-c4nccs4)c3n2)C[C@@H]1OC,,9.37 µM (active)
OCCn1cc(-c2ccc3c(c2)CCC3=NO)c(-c2ccncc2)n1,,19.2 µM (active)
COc1ccc(Cn2ccc3ccc(C(=O)NO)cc32)cc1,,21.5 µM (active)
COC(=O)Nc1ccc(-c2nc(N3CCOCC3)c3cnn(C4CCN(C(=O)OC)CC4)c3n2)cc1,,0.0192 µM (active)
CC1(C)CC(=O)c2c(C(F)(F)F)nn(-c3ccc(C(N)=O)c(NC4CCC(O)CC4)c3)c2C1 (stereo not given),,0.304 µM (active)
COC(=O)N1CCN(Cc2cccc(NC(=O)Nc3ccc(C)nc3)c2F)CC1,-3.35,
O=C(Nc1ccc(OC(F)(F)F)cc1)c1sccc1NCc1ccnc2ccccc12,4.79,
CC(C)(C)c1nc(-c2cccc(NS(=O)(=O)c3c(F)cccc3F)c2F)c(-c2ccnc(N)n2)s1,-19.8,
Cc1cccc(-c2[nH]c(C(C)(C)C)nc2-c2ccc3c(c2)OCO3)n1,,30.4 µM (active)
CC(C)(CO)[C@@H](O)C(=O)NCCC(=O)O,19.4,
O=C(CC12CC3CC(CC(C3)C1)C2)Nc1cccc2nc(NCCNCCO)ccc12,,24.1 µM (active)
CN1[C@H]2CC[C@H]1CC(OC(=O)c1c[nH]c3ccccc13)C2 (stereo not given in full),,24.1 µM (active)

SMILES,"activity change, negative = cytotoxic [%]",Potency
CCNC(=O)[C@H]1O[C@@H](n2cnc3c(N)nc(NCCc4ccc(CCC(=O)O)cc4)nc32)[C@H](O)[C@H]1O,1.33,
C[C@H]1COC2=C1C(=O)C(=O)c1c2ccc2c1CCCC2(C)C,-6.56,
CC(=O)OCC(=O)[C@@]1(O)CC[C@H]2[C@@H]3CCC4=CC(=O)C=C[C@]4(C)[C@@H]3[C@@H](O)C[C@@]21C,10.5,
Cn1c(=O)c(-c2c(Cl)cccc2Cl)cc2cnc(Nc3cccc(C(=O)O)c3)nc21,3.81,
NC1(C(=O)N[C@@H](CCO)c2ccc(Cl)cc2)CCN(c2ncnc3[nH]ccc23)CC1,,30.4 µM (active)
Clc1ccc(C2(c3ccc(-c4cn[nH]c4)cc3)CCNCC2)cc1,,24.1 µM (active)
CC(C)(F)C[C@H](N[C@@H](c1ccc(-c2ccc(S(C)(=O)=O)cc2)cc1)C(F)(F)F)C(=O)NC1(C#N)CC1,-2.87,
Cc1c(-c2cccc3c(CCCOc4cccc5ccccc45)c(C(=O)O)n(Cc4cccnc4)c23)c(COc2ccc(N3CCN([S+](=O)([O-])N(C)C)CC3)cc2)nn1C,-24.7,
Cc1nc2c([nH]1)CCN(C(=O)c1ccc(NC(=O)c3ccccc3-c3ccccc3)cc1)c1ccccc1-2,10.7,
CC(C)Oc1cc(Nc2nc(N[C@@H](C)c3ccc(F)cn3)ncc2Cl)[nH]n1,,13.6 µM (active)
COc1ccc(-c2cc(=O)c3c(O)cc(O[C@@H]4O[C@H](CO[C@@H]5O[C@@H](C)[C@H](O)[C@@H](O)[C@@H]5O)[C@@H](O)[C@H](O)[C@@H]4O)cc3o2)cc1O,,27.1 µM (active)
CN(CC=CC#CC(C)(C)C)Cc1cccc2ccccc12,27.7,
C[C@@H]1CC=CC=CC=CC=C[C@@H](O[C@@H]2O[C@H](C)[C@@H](O)[C@H](N)[C@H]2O)C[C@@H]2O[C@](O)(C[C@@H](O)C[C@@H]3O[C@@H]3C=CC(=O)O1)C[C@H](O)[C@@H]2C(=O)O,12,
N#Cc1c(N(CC(=O)O)CC(=O)O)sc(C(=O)O)c1CC(=O)O,15.7,
CC(C)(OCc1nn(Cc2ccccc2)c2ccccc12)C(=O)O,,30.4 µM (active)
C[C@@]1(C(=O)Nc2ccc(F)nc2)CCCN1c1nc(Nc2cc(C3CC3)[nH]n2)c2cccn2n1,,1.92 µM (active)
O=C(O)C1=CC(O)C(O)[C@H](O)C1 (stereo not given in full),22.4,
CC[C@H](CC#N)OC(=O)N[C@@H](C)c1cccc(NC(=O)Nc2ccc(-c3cnco3)c(OC)c2)c1,-13.5,
CO[C@@H]1C(N(C)C(=O)c2ccccc2)C[C@H]2O[C@]1(C)n1c3ccccc3c3c4c(c5c6ccccc6n2c5c31)C(=O)NC4=O (stereo not given in full),,6.07 µM (active)
COc1cc(Nc2nc3ccccc3nc2NS(=O)(=O)c2ccc(NC(=O)c3ccc(C)c(OC)c3)cc2)cc(OC)c1,,24.1 µM (active)
